# Source: PubChem
# HT1080 IDH1KD tx: qHTS for induction of synthetic lethality in tumor cells producing 2HG: qHTS for the HT-1080-IDH1KD cell line. HT-1080 IDH1 knockdown viability, ATP luminescence, 48 h. Potency, µM (titrated, usually from 46.1 µM), for inactives: at the top dose activity, negative = toxicity, most hits filed as cytotoxic. hit rate 2% among 360,000;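 note: 0% = DMSO wells and -100% = cell-free medium wells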
#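 Viability of IDH1-knockdown HT-1080 fibrosarcoma cells was assessed by CellTiter-Glo after 48 h at 37 °C with titrated compound; concentration-effect curves were classified by fit quality and response size.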
# HT1080NT lethal: qHTS for induction of synthetic lethality in tumor cells producing 2HG: qHTS for the HT-1080-NT fibrosarcoma cell line; HT-1080-NT fibrosarcoma viability, CellTiter-Glo ATP luminescence, 48 h; Potency, µM (titrated, usually from 46.1 µM), for inactives: at the highest dose activity, negative = less viability, usual class: cytotoxic; hit rate 1.6% among 360,000;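 note: NT is the 2HG producing partner of a matched IDH1 knockdown line; 0% = DMSO-treated cells and -100% = media-only wells without cells; nearly all actives have a fitted effect of over 55% in size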
#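 HT-1080-NT fibrosarcoma cells (2HG-overproducing), 750 cells/well in RPMI with 5% FBS, dosed after 2 h and incubated 48 h at 37C. CellTiter-Glo luminescence normalized to DMSO and no-cell wells; concentration-response curves fitted and classed.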
# TDP1 cell CPT: qHTS for Inhibitors of human tyrosyl-DNA phosphodiesterase 1 (TDP1): qHTS in cells in presence of CPT | chicken DT40 Tdp1-/-;hTDP1 cells + 20 nM CPT, ATP luminescence, 48 h | Potency, µM (series often up to 46.2 µM), for the others: at the top dose activity change, negative = growth inhibition, actives largely listed as inhibitors | hit rate 12% among 420,000 | AID 686979, 2013; note: nearly all actives have a fitted effect of over 55% in size
#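 Chicken DT40 Tdp1-/- cells complemented with human TDP1, 400 cells/well, exposed to compounds plus 20 nM camptothecin for at least 48 h at 37 C; viability read as ATP content by CellTiter-Glo luminescence.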
# DT40 TDP1 no CPT: qHTS for Inhibitors of human tyrosyl-DNA phosphodiesterase 1 (TDP1): qHTS in cells in absence of CPT. DT40 Tdp1-/- hTDP1 cells, no CPT, ATP luminescence, 48 h. Potency, µM (highest dose often 46.2 µM), for the others: at the highest dose activity change, negative = growth inhibition, usual class: inhibitors. hit rate 15% among 420,000; note: nearly all actives have a fitted effect of over 55% in size
#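 DT40 Tdp1-/-;hTDP1 cells, no CPT (DMSO vehicle only), 400 cells/well; compounds pin-transferred; ≥48 hr, 37 °C; CellTiter-Glo 30 min RT dark, luminescence read.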
# KB-V1 cytotox: qHTS assay for MDR1-selective chemotherapeutics: Primary screen using the drug-selected MDR subline cells KB-V1. AID 1347076, 2019. hit rate 3.4% among 400,000. Potency, µM (titrated, usually from 46.1 µM), hits mostly cytotoxic. KB-V1 MDR cells viability, CellTiter-Glo, 72 h; note: nearly all actives have a fitted effect of over 60% in size
#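 Cytotoxicity via CellTiter-Glo luminescence after 72 h compound exposure at 37 degrees C. Cells: drug-selected KB-V1 line, DMEM phenol-red free plus 10% FBS. Compounds tested at multiple concentrations; normalized data fitted to concentration-effect curves.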
# KB-3-1 cytotox: qHTS assay for MDR1-selective chemotherapeutics: Primary screen using the parental adenocarcinoma cell KB-3-1. KB-3-1 viability, CellTiter-Glo ATP luminescence, 72 h. Potency, µM (top dose mostly 46.1 µM), hits mostly cytotoxic. hit rate 1.4% among 400,000. AID 1347075, 2019; note: nearly all actives have a fitted effect of over 60% in size
#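 Here the drug-naive KB-3-1 line serves as comparator for MDR sub-line selectivity; cells received compound titrations, 72 h at 37 °C, then CellTiter-Glo readout.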
# An asterisk follows results filed as active; i = inactive; ? = inconclusive; . = not tested or not shown; [ ] = dose if it differs, or a comment. Only some compounds are listed: those with a hit (about 19% of all), similar ones and a draw of the others. Calls come from the whole dose curve; as a rule, active = well fitted curve in the direction sought with a large enough effect; inconclusive = small, poorly fitted or top-dose-only effect, or another doubt; inactive = no such curve, though single readings can be large; an effect the other way counts as inactive or inconclusive. Unless noted, % is set by controls: 0 for no effect and ±100 for the full control effect; potency is the fitted concentration of half-maximal effect.
SMILES,HT1080 IDH1KD tx,HT1080NT lethal,TDP1 cell CPT,DT40 TDP1 no CPT,KB-V1 cytotox,KB-3-1 cytotox
CCCCOc1ccc2c(c1)/C(=C(\C(Cl)=C(Cl)Cl)[N+](=O)[O-])N2,-2%,9%,-24%,-22%,21µM*,?
Cc1ccc(S(=O)(=O)NC(=O)C2(C)CCN2C(=O)CC2CCCCC2)nc1 (stereo not drawn),17%,18%,2%,0%,i,i
O=C(COC(=O)c1n[nH]c2ccccc12)NC(=O)NC12CC3CC(CC(C3)C1)C2,-19%,-13%,13µM*,9.2µM*,i,i
COc1ccc(NC(=O)c2cc(S(=O)(=O)N3CCCC(C)C3)cn2C)c(OC)c1 (stereo not drawn),.,.,-6%,0%,i,i
CCN(CC)S(=O)(=O)c1ccc2c(c1)nc(SCC(=O)N1CCCCCC1)n2-c1ccc(OC)cc1,-12%,-2%,15µM*,23µM*,i,i
CCOC(=O)[C@]12CCC=C1N(Cc1ccccc1)C(=O)[C@H](CC(=O)N1CCN(C(=O)c3ccco3)CC1)C2,-2%,16%,-7%,-15%,?,i
COC(=O)c1ccc(CN2C[C@H](Sc3ccccn3)C[C@H]2C(=O)N(C)C)cc1,.,.,-9%[9.04 µM],-19%,.,.
CCn1nnc2cc(C(=O)Nc3cccc(C)c3C)ccc21,.,.,10µM*,15µM*,?,?
CCO[C@H]1OC(C(=O)N2CCN(Cc3ccc4c(c3)OCO4)CC2)=C[C@@H](c2ccc(C(F)(F)F)cc2)[C@@H]1CCCO,?,-24%,18µM*,23µM*,?,i
COc1ccc(-c2[nH]ncc2C(=O)NCc2cccc(Cl)c2)cc1,.,.,4%,?,.,.
O=C(CSc1nc2ccccc2c(=O)[nH]1)Nc1ccc(N2CCOCC2)cc1,-7%,1%,16µM*,-32%,i,i
CCN(CC)CCNc1ccnc2cc(Cl)ccc12,?,?,-21%,-22%,?,i
N#CC1=C(N)C(C#N)(C#N)[C@H](c2ccoc2)[C@H]2CN(Cc3ccccc3)CC=C12,2.6µM*,?,5.8µM*,5.8µM*,?,5.2µM*
COc1cc(C(C#N)N2N=C(c3ccccc3)CC2c2ccccc2)ccc1O (stereo not drawn),10%,-1%,?,-14%,i,i
COc1cc(/C=N/NC(=O)CCN2CCCCC2)ccc1O,0%,2%,14%,-15%,i,i
CC(=O)Nc1ccc(OC(=O)c2ccccc2OC(C)=O)cc1,.,.,0%,-28%,.,.
COc1cc(NC(=O)CCc2c(C)nc3c4c(C)cc(C)nc4nn3c2C)cc(OC)c1,.,.,?,?,i,i
O=C(CN1c2cccc3cccc(c23)S1(=O)=O)N1CCCCC1,1%,1%,-6%,-1%,i,i
Cc1cccc(NC(=O)c2nc[nH]c2C(=O)NCCCCCNC(=O)OC(C)(C)C)c1,?,26µM*,15µM*,16µM*,?,?
COc1cc(NC(=O)c2c3c(nc4ccccc24)C(=O)N(C2CCCCC2)C3)cc(OC)c1,.,.,-21%,-15%,i,i
O=C(CSc1cn(CC(=O)N2CCCC2)c2ccccc12)Nc1ccc(Cl)cc1,.,.,?,?,i,i
c1ccc2c(c1)OCC(c1csc3ncnc(N4CCCC4)c13)O2 (stereo not drawn),-18%,-22%,15µM*,10µM*,13µM*,?
CCS(=O)(=O)NCCNc1ccc([N+](=O)[O-])cc1,17%,13%,-9%,-14%,i,i
Cc1ccc(C2Nc3ccc4ccccc4c3C3=C2C(=O)CC(C)(C)C3)o1 (stereo not drawn),?,-18%,?,?,10µM*,i
Cc1cccc(C(=O)OCC(=O)N(C)C(c2ccccc2)c2ccccc2)c1[N+](=O)[O-],-4%,-7%[9.24 µM],12µM*,7.3µM*,i,i
SMILES,HT1080 IDH1KD tx,HT1080NT lethal,TDP1 cell CPT,DT40 TDP1 no CPT,KB-V1 cytotox,KB-3-1 cytotox
CCOC(=O)c1cnc2cc(Cl)c(OC)cc2c1NCC1CCCO1 (stereo not drawn),-30%,-4%,?,15µM*,?,i
c1ccc2c(c1)nc(NCc1ccc3c(c1)OCO3)n2CCN1CCOCC1,0%,-7%,-14%,-7%,i,i
O=C(NCCc1ccccc1)C(c1cccs1)N(C(=O)CCl)c1ccc(Cl)cc1 (stereo not drawn),1.6µM*,3.7µM*,1.8µM*,1.6µM*,?,?
O=C(CN1CCc2ccccc2C1)Nc1ccccc1C(=O)NC1CC1,16%,5%,1%,-28%,i,?
COc1ccc(OC)c(NC(=O)C(Cc2ccccc2)NS(=O)(=O)c2ccc3c(c2)CCC(=O)N3)c1 (stereo not drawn),.,.,?,?,?,i
N#C/C(=C\c1cc([N+](=O)[O-])ccc1Cl)C(N)=O,?,?,2.6µM*,2.9µM*,i,i
CC(C)(C)c1cc(NC(=O)CCl)n(-c2ccccc2)n1,?,?,?,21µM*,?,?
O=C(CN1CCN(S(=O)(=O)c2ccccc2F)CC1)Nc1ccnn1C1CCCC1,1%,0%,?,21µM*,i,i
COC(=O)c1cccc(Nc2nc(-c3ccncc3)nc3ccccc23)c1,6%,-1%,?,?,i,i
